Here are results for seven compounds from PubChem BioAssay (Tox21).

Values joined by “and” are separate entries in the source; they are usually repeats but may differ in a detail not shown here. Equal entries are not always repeated. Inconclusive results are not listed. Active and inactive are the calls of the source. Unless noted, calls come from the whole dose curve.

Experiment [1] is described as follows: qHTS assay to identify small molecule agonists of the sonic hedgehog signaling (Shh) pathway (AID 1259368).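 Note: NIH/3T3-derived 3T3Gli1-Luc cells carrying a stable Gli1-driven firefly luciferase reporter; series mostly up to about 92 µM; nearly all actives have a fitted effect of over 15% in size.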 A digest of the protocol:
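Cells of a mouse NIH/3T3 clone stably expressing luciferase under the Gli1 transcriptional response element are exposed to test chemicals for 24 hr at 37 C. Pathway activation is detected as a rise in luminescence.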
(qHTS replaces the single test concentration by a dilution series.)

A short description of experiment [2]: qHTS assay to identify small molecule antagonists of the sonic hedgehog signaling (Shh) pathway (AID 1259369). Note: nearly all actives have a fitted effect of over 45% in size. Note: potency is the fitted concentration of half-maximal effect. A digest of the protocol:
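Cells are plated and held 4hr at 37 C, compounds (DMSO) are pinned in, conditioned medium is added to stimulate the pathway, and after 24hr luciferase reagent is added for 30min before luminescence is read.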

The target in experiment [3] is Estrogen receptor beta (Homo sapiens) (UniProt Q92731). The experiment in a line: qHTS assay to identify small molecule agonists of the estrogen receptor beta (ER-beta) signaling pathway (AID 1259377; active = well fitted activation curve with a large enough effect in the signal ratio in the repeat runs, not every such curve was filed as active; the % refers to the signal ratio; note: potency is the fitted concentration of half-maximal effect). A digest of the protocol: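 In HEK293T cells bearing a UAS-beta-lactamase reporter under ER-beta control, DMSO-delivered compounds were incubated for 16 hr at 37C. Activity was detected as fluorescence 2 hours after LiveBLAzer B/G FRET substrate addition.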

Experiment [4] is described as follows: qHTS assay to identify small molecule agonists of the estrogen receptor beta (ER-beta) signaling pathway - cell viability counter screen (AID 1259380; active = well fitted curve in the direction sought with a large enough effect in the repeat runs; an effect the other way counts as inactive or inconclusive; note: nearly all actives have a fitted effect of over 30% in size; note: potency is the fitted concentration of half-maximal effect). A digest of the protocol:
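Cytotoxicity is measured in parallel with the reporter screen: after 16 hr compound exposure at 37C and a 2 hr LiveBLAzer step, CellTiter-Glo is added to the same ER-beta-UAS-bla HEK293T wells and luminescence read after 30 min.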

For experiment [5], the target named is Androgen receptor (Homo sapiens) (UniProt P10275). The experiment in a line: qHTS assay to identify small molecule agonists of the androgen receptor (AR) signaling pathway in the presence of an antagonist (AID 1259381). Note: nearly all actives have a fitted effect of over 15% in size. A digest of the protocol: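 Agonist-mode confirmation screen: human MDA-kb2 cells stably expressing luciferase under an MMTV promoter bearing AR and GR response elements, co-treated with 3.0uM nilutamide (final). Luminescence measured after 16hr compound incubation.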

Experiment [6] can be described thus: qHTS assay to identify small molecule antagonists of the estrogen receptor beta (ER-beta) signaling pathway - cell viability counter screen (AID 1259382; active = well fitted curve in the direction sought with a large enough effect in the repeat runs; an effect the other way counts as inactive or inconclusive;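 note: HEK293T cells carrying ER-beta-UAS-bla reporter stimulated with estradiol; series mostly up to about 92 µM; nearly all actives have a fitted effect of over 55% in size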). A digest of the protocol: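 Cytotoxicity counter screen multiplexed with the beta-lactamase antagonist assay: GripTite HEK293T ER-beta-bla cells were treated 16 hr with test chemicals in the presence of 1nM 17-beta-estradiol, and viability was measured by CellTiter-Glo.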

Experiment [7] has as its target Estrogen receptor (Homo sapiens) (UniProt P03372). Nature of the experiment: qHTS assay to identify small molecule agonists of the estrogen receptor alpha (ER-alpha) signaling pathway in the presence of an antagonist (AID 1259383). Note: top concentration of the series differs between compounds; nearly all actives have a fitted effect of over 15% in size. A digest of the protocol: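 Agonist-mode confirmation in the presence of the ER antagonist ICI-182,780 at 10.0nM final. Breast-derived VM7Luc4E2 reporter cells were exposed to compounds for 22hr, and ERE-driven luciferase was quantified by luminescence.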

A short description of experiment [8]: qHTS assay to identify small molecule agonists or antagonists of the thyroid stimulating hormone receptor (TSHR) signaling pathway - wild type cell line counter screen (AID 1259384). A digest of the protocol: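 Counter screen in untransfected Hek293: compounds (15-point titration, triplicate) plus phosphodiesterase inhibitor Ro20-1724 added after 18 h plating; 30 min RT. Intracellular cAMP via competitive d2/cryptate immunoassay, 1 h incubation.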

In experiment [9] the target is Thyrotropin receptor (Homo sapiens) (UniProt P16473). Nature of the experiment: qHTS assay to identify small molecule antagonists of the thyroid stimulating hormone receptor (TSHR) signaling pathway (AID 1259385). Note: nearly all actives have a fitted effect of over 20% in size. A digest of the protocol:
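Antagonist mode: compound-treated TSHR-expressing HEK293 cells were stimulated with 1.5 ng/mL TSH (final) in presence of Ro20-1724 for 30 min at RT. HTRF cAMP detection after 1 h; each compound tested at 15 concentrations, triplicate.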

Experiment [10] is described as follows: qHTS assay to identify small molecule agonists of the estrogen receptor alpha (ER-alpha) signaling pathway in the presence of an antagonist - cell viability counter screen (AID 1259386; active = well fitted curve in the direction sought with a large enough effect in the repeat runs; an effect the other way counts as inactive or inconclusive;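 note: cells exposed to compounds for 22 h at 37 °C before the viability read; nearly all actives have a fitted effect of over 30% in size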; note: potency is the fitted concentration of half-maximal effect). A digest of the protocol: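 Cytotoxicity was measured in parallel with the ERE-luciferase agonist screen, in the same wells. The cells were VM7Luc4E2, which endogenously express ER-alpha, and treatment was with compounds plus 10.0nM ICI-182,780 for 22hr.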

Experiment [11] addresses Progesterone receptor (Homo sapiens) (UniProt P06401). Nature of the experiment: qHTS assay to identify small molecule agonists of the progesterone receptor (PR) signaling pathway (AID 1346784). Note: nearly all actives have a fitted effect of over 30% in size. Note: potency is the fitted concentration of half-maximal effect. A digest of the protocol:
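Using charcoal-stripped serum (2%) to limit endogenous steroids, PR-UAS-bla HEK 293T cells received compounds for 16 hr at 37C after 6 hr plating; beta-lactamase FRET fluorescence was recorded following 2 hr substrate loading at room temperature.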

For experiment [12] the target is unchanged. The experiment in a line: qHTS assay to identify small molecule antagonists of the progesterone receptor (PR) signaling pathway (AID 1346795; active = well fitted inhibition curve with a large enough effect in the signal ratio in the repeat runs, not every such curve was filed as active; the % refers to the signal ratio; note: potency is the fitted concentration of half-maximal effect). A digest of the protocol: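 Inhibition of R5020-induced (1 nM final) beta-lactamase reporter signal in PR-UAS-bla HEK293T cells was scored by FRET fluorescence after overnight (16 hr) compound treatment.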
Experiment [13] can be described thus: qHTS assay to identify small molecule antagonists of the progesterone receptor (PR) signaling pathway - cell viability counter screen (AID 1346798; active = well fitted curve in the direction sought with a large enough effect in the repeat runs; an effect the other way counts as inactive or inconclusive; note: nearly all actives have a fitted effect of over 50% in size; note: potency is the fitted concentration of half-maximal effect). A digest of the protocol:
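ATP content as viability readout: CellTiter-Glo luminescence, 30 min room temperature, in PR-UAS-bla HEK293T cells after 16 hr compound/R5020 treatment at 37C and 5% CO2.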

Experiment [14] is described as follows: qHTS assay to identify small molecule agonists of the progesterone receptor (PR) signaling pathway - cell viability counter screen (AID 1346799). Note: nearly all actives have a fitted effect of over 45% in size. A digest of the protocol: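 Cytotoxicity in PR-bla HEK293T cells: 16 h compound, 37C; CellTiter-Glo added post-FRET read; luminescence after 30 min RT.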
Experiment [15] can be described thus: qHTS assay to identify small molecule antagonists of the TGF-beta/Smad signaling pathway - cell viability counter screen (AID 1346824; active = well fitted curve in the direction sought with a large enough effect in the repeat runs; an effect the other way counts as inactive or inconclusive; note: nearly all actives have a fitted effect of over 50% in size). A digest of the protocol:
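Cytotoxicity counter-screen run in the same wells as the beta-lactamase Smad reporter read: CellTiter-Glo luminescence after 30 min at room temperature. HEK 293T SBE-bla cells had 5 hr compound exposure at 37 C with TGF-beta1 (0.25 ng/mL stock).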

The nature of experiment [16]: qHTS assay to identify small molecule agonists of the TGF-beta/Smad signaling pathway - cell viability counter screen (AID 1346829; active = well fitted curve in the direction sought with a large enough effect in the repeat runs; an effect the other way counts as inactive or inconclusive; note: top concentration of the series differs between compounds; nearly all actives have a fitted effect of over 45% in size). A digest of the protocol:
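Here the cytotoxicity of library compounds is measured in SBE-bla HEK 293T cells treated for 5 hr, using CellTiter-Glo added to wells already read for the beta-lactamase reporter.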

A short description of experiment [17]: qHTS assay to identify small molecule agonists of the TGF-beta/Smad signaling pathway (AID 1346859; active = well fitted activation curve with a large enough effect in the signal ratio in the repeat runs, not every such curve was filed as active; the % refers to the signal ratio; note: series mostly up to about 77 µM). A digest of the protocol: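 Stable Smad binding element-beta-lactamase HEK 293T cells; 5 hr compound exposure at 37 C under 5% CO2; 2 hr room-temperature substrate step; fluorescence excited at 405 nm, collected at 460 nm and 530 nm.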
For experiment [18], the target named is Thyrotropin-releasing hormone receptor (Homo sapiens) (UniProt P34981). The experiment in a line: qHTS assay to identify small molecule antagonists of the thyrotropin-releasing hormone receptor (TRHR) signaling pathway (AID 1346877; active = well fitted inhibition curve with a large enough effect in the repeat runs, not every such curve was filed as active; note: series mostly up to about 51 µM). A digest of the protocol: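 Antagonism is measured as suppression of the calcium response to 1 nM TRH in TRHR-HEK293 cells that have been dye-loaded for 2 h at 37 °C after overnight plating. Each compound is tested at 15 concentrations in triplicate.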

Experiment [19] in a line: qHTS assay to identify small molecule agonists of the androgen receptor (AR) signaling pathway in the presence of an antagonist - cell viability counter screen (AID 1259379; active = well fitted curve in the direction sought with a large enough effect in the repeat runs; an effect the other way counts as inactive or inconclusive; note: nearly all actives have a fitted effect of over 25% in size; note: potency is the fitted concentration of half-maximal effect). A digest of the protocol:
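Cytotoxicity is assessed by CellTiter-Fluor in MDA-kb2 cells carrying an MMTV-driven luciferase reporter. Cells receive 3.0uM nilutamide plus compounds at 15 concentrations and incubate 16 hr at 37C without CO2 before fluorescence reading.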

Chain of Thyrotropin receptor (Homo sapiens) (P16473 whole entry, looked up): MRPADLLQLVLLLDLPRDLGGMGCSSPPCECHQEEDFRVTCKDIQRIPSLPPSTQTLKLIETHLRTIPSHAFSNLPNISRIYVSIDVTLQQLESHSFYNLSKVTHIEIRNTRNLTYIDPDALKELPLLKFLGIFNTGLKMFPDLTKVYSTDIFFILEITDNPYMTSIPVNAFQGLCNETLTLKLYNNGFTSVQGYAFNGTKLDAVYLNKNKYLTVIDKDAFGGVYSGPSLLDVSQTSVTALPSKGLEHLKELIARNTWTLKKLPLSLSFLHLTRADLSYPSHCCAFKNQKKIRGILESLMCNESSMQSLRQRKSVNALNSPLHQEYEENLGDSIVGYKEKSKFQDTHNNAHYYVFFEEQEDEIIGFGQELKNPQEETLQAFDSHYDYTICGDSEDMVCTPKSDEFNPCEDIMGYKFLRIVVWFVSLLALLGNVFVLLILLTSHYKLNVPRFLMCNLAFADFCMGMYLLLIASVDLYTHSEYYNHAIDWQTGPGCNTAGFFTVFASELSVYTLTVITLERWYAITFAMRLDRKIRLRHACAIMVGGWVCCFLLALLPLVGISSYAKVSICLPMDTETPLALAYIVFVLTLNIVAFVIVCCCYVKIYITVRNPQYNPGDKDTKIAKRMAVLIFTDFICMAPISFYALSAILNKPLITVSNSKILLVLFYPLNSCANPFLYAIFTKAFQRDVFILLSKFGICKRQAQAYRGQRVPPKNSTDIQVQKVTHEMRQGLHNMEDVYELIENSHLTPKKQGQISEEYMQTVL
Chain of Estrogen receptor (Homo sapiens) (P03372 whole entry, looked up): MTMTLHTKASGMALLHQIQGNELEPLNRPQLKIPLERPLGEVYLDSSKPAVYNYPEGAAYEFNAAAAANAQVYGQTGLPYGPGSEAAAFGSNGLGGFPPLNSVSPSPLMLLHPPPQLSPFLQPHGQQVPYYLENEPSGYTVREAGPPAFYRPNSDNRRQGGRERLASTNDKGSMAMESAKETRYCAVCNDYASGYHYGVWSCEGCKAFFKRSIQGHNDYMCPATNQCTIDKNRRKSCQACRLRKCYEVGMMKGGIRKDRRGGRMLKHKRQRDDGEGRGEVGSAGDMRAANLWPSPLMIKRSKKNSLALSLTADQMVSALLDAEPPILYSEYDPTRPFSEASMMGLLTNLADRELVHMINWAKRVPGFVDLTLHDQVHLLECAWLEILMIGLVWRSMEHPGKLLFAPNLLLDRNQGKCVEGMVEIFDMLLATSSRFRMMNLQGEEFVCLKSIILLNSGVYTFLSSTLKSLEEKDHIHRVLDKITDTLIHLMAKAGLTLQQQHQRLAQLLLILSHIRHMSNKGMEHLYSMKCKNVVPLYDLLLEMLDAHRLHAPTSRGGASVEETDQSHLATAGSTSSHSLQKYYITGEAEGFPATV
Chain of Estrogen receptor beta (Homo sapiens) (Q92731 whole entry, looked up): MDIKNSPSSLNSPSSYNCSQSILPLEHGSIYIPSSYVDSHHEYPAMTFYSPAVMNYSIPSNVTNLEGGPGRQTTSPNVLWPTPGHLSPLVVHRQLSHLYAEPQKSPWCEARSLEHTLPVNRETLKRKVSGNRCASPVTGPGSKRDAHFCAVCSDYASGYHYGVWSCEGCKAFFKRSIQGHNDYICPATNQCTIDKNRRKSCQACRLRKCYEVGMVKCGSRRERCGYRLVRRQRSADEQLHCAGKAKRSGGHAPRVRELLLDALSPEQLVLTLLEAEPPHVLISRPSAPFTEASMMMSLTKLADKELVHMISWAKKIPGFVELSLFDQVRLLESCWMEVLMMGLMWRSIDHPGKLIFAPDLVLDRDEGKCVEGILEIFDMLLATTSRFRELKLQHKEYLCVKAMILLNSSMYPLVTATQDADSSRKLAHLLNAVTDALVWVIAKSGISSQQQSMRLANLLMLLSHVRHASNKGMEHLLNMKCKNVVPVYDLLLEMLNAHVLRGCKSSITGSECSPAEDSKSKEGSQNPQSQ
Chain of Thyrotropin-releasing hormone receptor (Homo sapiens) (P34981 whole entry, looked up): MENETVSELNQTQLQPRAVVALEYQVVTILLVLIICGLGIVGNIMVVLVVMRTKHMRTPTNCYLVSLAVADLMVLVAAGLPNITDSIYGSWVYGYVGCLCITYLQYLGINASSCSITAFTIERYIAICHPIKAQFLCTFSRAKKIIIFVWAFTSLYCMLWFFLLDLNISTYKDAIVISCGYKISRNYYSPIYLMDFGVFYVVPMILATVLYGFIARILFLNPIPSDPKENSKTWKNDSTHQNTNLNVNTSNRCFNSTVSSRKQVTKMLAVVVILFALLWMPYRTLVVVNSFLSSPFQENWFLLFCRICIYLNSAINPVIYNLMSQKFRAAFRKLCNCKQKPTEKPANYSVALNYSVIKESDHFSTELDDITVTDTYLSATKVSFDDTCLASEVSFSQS
Chain of Progesterone receptor (Homo sapiens) (P06401 whole entry, looked up): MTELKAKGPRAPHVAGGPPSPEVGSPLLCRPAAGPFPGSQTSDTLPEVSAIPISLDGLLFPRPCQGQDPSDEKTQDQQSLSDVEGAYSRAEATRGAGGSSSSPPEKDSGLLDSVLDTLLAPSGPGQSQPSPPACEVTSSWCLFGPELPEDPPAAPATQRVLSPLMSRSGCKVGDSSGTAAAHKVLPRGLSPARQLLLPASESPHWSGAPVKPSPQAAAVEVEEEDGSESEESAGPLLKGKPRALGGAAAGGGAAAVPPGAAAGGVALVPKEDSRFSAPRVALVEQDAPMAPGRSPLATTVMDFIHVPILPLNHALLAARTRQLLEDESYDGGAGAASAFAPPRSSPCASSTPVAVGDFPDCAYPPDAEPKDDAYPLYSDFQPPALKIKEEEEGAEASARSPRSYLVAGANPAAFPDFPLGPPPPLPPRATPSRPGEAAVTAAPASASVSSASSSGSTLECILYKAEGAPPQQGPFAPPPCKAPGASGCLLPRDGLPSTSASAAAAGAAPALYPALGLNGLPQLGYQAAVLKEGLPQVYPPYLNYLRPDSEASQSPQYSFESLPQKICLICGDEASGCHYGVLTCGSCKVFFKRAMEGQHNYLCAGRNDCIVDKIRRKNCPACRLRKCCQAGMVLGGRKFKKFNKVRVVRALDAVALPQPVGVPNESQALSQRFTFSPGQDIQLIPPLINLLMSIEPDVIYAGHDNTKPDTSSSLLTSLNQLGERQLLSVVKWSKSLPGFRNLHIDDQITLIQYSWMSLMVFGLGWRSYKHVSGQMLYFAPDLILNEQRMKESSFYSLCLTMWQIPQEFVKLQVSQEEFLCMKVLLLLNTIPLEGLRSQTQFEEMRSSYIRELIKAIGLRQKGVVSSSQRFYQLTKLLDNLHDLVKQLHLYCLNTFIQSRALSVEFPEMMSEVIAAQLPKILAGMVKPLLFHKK
Chain of Androgen receptor (Homo sapiens) (P10275 whole entry, looked up): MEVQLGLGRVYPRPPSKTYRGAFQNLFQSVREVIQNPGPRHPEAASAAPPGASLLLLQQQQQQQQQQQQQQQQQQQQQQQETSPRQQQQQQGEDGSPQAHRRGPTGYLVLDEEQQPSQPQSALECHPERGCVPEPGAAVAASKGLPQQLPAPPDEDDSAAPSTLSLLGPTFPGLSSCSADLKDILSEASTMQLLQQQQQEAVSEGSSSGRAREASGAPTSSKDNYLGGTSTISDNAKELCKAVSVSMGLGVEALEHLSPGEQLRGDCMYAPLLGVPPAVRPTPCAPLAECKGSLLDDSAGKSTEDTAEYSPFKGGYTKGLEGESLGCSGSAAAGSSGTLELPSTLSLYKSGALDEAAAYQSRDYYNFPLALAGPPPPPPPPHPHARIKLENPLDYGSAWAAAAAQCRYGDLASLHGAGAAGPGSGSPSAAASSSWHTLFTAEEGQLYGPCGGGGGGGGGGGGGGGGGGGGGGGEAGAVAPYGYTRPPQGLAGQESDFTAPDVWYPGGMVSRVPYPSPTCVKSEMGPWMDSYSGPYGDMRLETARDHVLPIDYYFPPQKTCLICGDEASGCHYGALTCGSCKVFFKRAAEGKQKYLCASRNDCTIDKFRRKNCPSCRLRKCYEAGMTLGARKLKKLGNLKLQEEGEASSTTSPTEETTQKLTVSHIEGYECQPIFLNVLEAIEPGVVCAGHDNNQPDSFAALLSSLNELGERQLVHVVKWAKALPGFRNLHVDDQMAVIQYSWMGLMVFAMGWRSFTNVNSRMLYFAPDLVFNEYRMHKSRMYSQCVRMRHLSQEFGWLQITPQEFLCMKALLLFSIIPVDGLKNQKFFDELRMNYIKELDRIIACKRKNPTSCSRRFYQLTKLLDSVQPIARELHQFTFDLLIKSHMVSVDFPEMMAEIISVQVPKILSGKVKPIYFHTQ

As for `CCCCC(CC)C(=O)OCCOCCOCCOC(=O)C(CC)CCCC` (centres undefined), the call in experiment [1], in [8], in experiment [9], in [17] and in experiment [18] was inactive. For the same compound, the Potency result in [2], in experiment [3], in experiment [4], in experiment [5], in experiment [6] and in experiment [7] was “inactive” throughout. Besides, the Potency result in [10], in [11], in [12], in [13], in [14] and in [15] was “inactive” in each case. Moreover, in experiment [16], the Potency result was “inactive”.
Take `S=c1nc[nH]c2nc[nH]c12`: the compound was classed as inactive in [1], in experiment [8], in experiment [9], in experiment [17] and in [18]. Besides, the Potency result in [2], in [3], in [19], in experiment [7], in experiment [10] and in [11] was “inactive” throughout. Further, the Potency was 7.51 µM (active) and 3.35 µM (active) in [4]; 8.41 µM (active) in [13].
As to `CC(=O)[C@@]1(O)CC[C@H]2[C@@H]3CCC4=CC(=O)CC[C@]4(C)[C@H]3CC[C@@]21C`, the compound was classed as inactive in experiment [1], in [8], in experiment [9], in [17] and in experiment [18]. For the same compound, the Potency result in experiment [2], in experiment [3], in experiment [19], in [4], in experiment [6] and in experiment [10] was “inactive” in each case. Further, the Potency result in experiment [12], in [13] and in experiment [16] was “inactive” each time. Further, the Potency in experiment [11] is 3.35 µM (active).
On to `Cc1cc(O)c2c(c1)C(=O)c1cc(O)cc(O)c1C2=O`, for which the compound was classed as inactive in [1], in experiment [8], in experiment [9] and in [18]. The Potency in experiment [2] is 34.4 µM (active); in experiment [3], 4.86 µM (active); in [19], 26.7 µM (active) and 30.6 µM (active); in [10], 15.4 µM (active); in experiment [12], 29.9 µM (active) and 27.3 µM (active). The Potency result in experiment [4], in experiment [6], in experiment [11], in [13], in [14] and in [16] was “inactive” each time.
`CC1=C(/C=C/C(C)=C/C=C/C(C)=C/CO)C(C)(C)CCC1`: the call in experiment [1], in experiment [8], in experiment [9], in experiment [17] and in [18] was inactive. In [2], the Potency is 15.5 µM (active). In addition, the Potency entry in [3], in [19], in experiment [4], in experiment [6], in [7] and in experiment [10] was “inactive” in each case. In addition, the Potency result in [11], in experiment [12], in experiment [13], in experiment [14] and in experiment [16] was “inactive” in each case.
Regarding `CC1=CC[C@H]2C[C@@H]1C2(C)C`, the result in experiment [1], in [8], in [9], in experiment [17] and in [18] was inactive. The Potency result in [2], in experiment [3], in experiment [19], in [4], in [6] and in [7] was “inactive” throughout. For the same compound, the Potency result in experiment [10], in experiment [11], in experiment [12], in experiment [13], in experiment [14] and in [15] was “inactive” in each case. For the same compound, the Potency entry in experiment [16] was “inactive”.
As for `OCCOCCOCCOCCO`, the outcome in [1], in experiment [8], in experiment [9], in [17] and in [18] was inactive. The Potency result in experiment [2], in [3], in experiment [19], in [4], in [6] and in [7] was “inactive” throughout. In addition, the Potency result in experiment [10], in [11], in experiment [12], in [13], in experiment [14] and in experiment [15] was “inactive” in each case. The Potency result in experiment [16] was “inactive”.
